Source: the OligoGym collection

What follows are sequences tested against P2RX3 (assay: pooled miR-30 sensor sort-seq; sequence = guide strand). Conditions: shRNA.
Further: reference of the scale not given here.

Sequence	sensor-assay potency score (higher = more potent)
TTGAACTTGCCAGCATTCCCGT	-1.02
TATACCAGCACGTCGAAGCGGA	-0.313
TTCACAACCACCGACTTGGTGG	-0.566
TTTCTCAGAAACGCTGTCGAGC	-0.254
TCAGTAACAATCATCTTGGTGA	0.681
TTCAGTAACAATCATCTTGGTG	-0.0732

Each sequence was assayed against P2RY12 in the same assay as above. Conditions: shRNA.

Sequence	sensor-assay potency score (higher = more potent)
TTAACCACAGAGTGCTCTCTTT	-0.668
TTATTATTAACTTAGTTGCTTC	-0.642
ATTTGGGTCACCACCATCCTGT	-0.843
TTCTTGTCTCTCGGCTGCCTGT	-1.33
TTCACATTCTTGTCTCTCGGCT	-0.666
TTATTAACTTAGTTGCTTCTTC	0.717
TTGACGTTCACCTTTTTCCTGG	0.386
TAATATTTTTACTTAGCGCTTT	0.117
TTAACTTAGTTGCTTCTTCGTC	-0.236
TAATTTACTATTTCATGCCAGA	-0.703
TAAAGTTTGATTTACTCCGGAT	-0.511
TTTCATGCCAGACTAGACCGAA	-0.342

The sequences below were run against P2RY4 in the same assay as above. Conditions: shRNA.

Sequence	sensor-assay potency score (higher = more potent)
TAGAGCAGCTACTGTCCTGGGG	0.0671
TGAACTTGAAATCCTCATCAAA	-1.05
AAGACGACTGTGCAGAGCCTGG	-1.35
TTGACAATGTTCAGTACTCGGC	-0.264
ATAGCAAACAAGAGTGACCAGG	-0.888
TAGCAAACAAGAGTGACCAGGC	0.861
TTCCAATAGAAAAGAAAGCGGA	-0.289
TAGCGGTGCACGCTGATGCAGG	-1.24
TTGAAATCCTCATCAAACCAAC	-1.03
TAGGAGTAGAGCAGCTACTGTC	-0.823
AGTAGAGCAGCTACTGTCCTGG	-1.37
TAGAGCACAGGATCCAGGCAGC	-0.928

The sequences below were run against P2RY6 in the same assay as above. Conditions: shRNA.

Sequence	sensor-assay potency score (higher = more potent)
TCGCGGTAGACACAGGTGGTGG	-1.81
TTCTGTAGGAGCTCATGTGGTC	-0.257
AGTTGCTTGAAGTTCTCGCGGT	-0.308
TTGGGCATAGTTGTAGATGAGC	-1.06
TTCTCGCGGTAGACACAGGTGG	-0.894
TTTTGTGAGCACCTTAATGTGG	-0.636
TTGGCATAGAAGAGGAAGCGGA	-1
TTTAGGGTGTACACGGCCGTGC	-0.557
TTGGTGAGCTTCTGGGTCCTGT	-0.191
ATAGTTGTAGATGAGCAGGGGC	0.421
